# Measurements as given in PubChem BioAssay AID488969 (Vanderbilt High Throughput Screening Facility, 2010).
# In all, about 110,000 compounds were measured (“z-score”: median about -0.1, highest 2% from about 2 on). For the sample, the highest values were picked, then their nearest neighbours and some compounds at random. The source made the active and inactive calls.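 The calls were made as follows: active = z-score in the third read window above 3 or below -3; inactive = the rest.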
# Biological target: Metabotropic glutamate receptor 8 (Rattus norvegicus) (UniProt P70579)
# Assay: rat mGluR8 modulators via GIRK flux, primary screen, cell-based, thallium flux, HTS (AID 488969)
# Conditions: HEK293 rat mGluR8, GIRK (G protein-gated inwardly rectifying potassium channel) thallium flux, FluoZin2; at 10 µM; stronger effect = higher value; submaximal glutamate (EC20) added with thallium
# Metabotropic glutamate receptor 8 (Rattus norvegicus), sequence (P70579 whole entry, looked up): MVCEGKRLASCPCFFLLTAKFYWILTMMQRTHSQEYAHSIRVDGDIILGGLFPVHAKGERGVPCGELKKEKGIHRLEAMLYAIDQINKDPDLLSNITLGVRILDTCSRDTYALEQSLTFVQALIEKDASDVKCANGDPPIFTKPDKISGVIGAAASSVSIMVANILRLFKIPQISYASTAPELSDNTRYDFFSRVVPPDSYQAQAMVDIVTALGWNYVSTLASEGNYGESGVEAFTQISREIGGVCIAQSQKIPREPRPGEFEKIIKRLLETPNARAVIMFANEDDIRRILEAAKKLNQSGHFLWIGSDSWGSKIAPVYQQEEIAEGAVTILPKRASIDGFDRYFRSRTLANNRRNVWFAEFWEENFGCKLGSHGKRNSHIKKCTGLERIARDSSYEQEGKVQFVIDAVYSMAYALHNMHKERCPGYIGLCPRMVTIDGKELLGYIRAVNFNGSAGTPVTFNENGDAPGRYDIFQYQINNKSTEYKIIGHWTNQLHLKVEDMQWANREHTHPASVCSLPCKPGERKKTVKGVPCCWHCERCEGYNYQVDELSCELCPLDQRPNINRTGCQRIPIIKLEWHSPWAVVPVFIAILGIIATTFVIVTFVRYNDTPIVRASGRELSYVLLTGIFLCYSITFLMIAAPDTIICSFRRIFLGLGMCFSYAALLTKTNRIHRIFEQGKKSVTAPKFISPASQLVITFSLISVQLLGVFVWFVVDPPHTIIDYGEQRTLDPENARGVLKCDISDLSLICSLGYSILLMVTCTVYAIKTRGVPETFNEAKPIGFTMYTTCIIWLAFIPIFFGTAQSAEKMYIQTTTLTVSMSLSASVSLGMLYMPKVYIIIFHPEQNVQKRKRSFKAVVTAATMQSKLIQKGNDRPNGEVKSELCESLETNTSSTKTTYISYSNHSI
row,Compound,z-score
1,CCOc1ccc(C(=O)Nc2cc(=O)n(C)c(=O)n2C)cc1,-0.395
2,O=C(O)CCc1ccc(-c2ccc(F)cc2)n1NC(=O)c1ccco1,0.168
3,COc1ccc2c(c1)C(NC(=O)C(F)(F)F)CC2=O (stereo unspecified),0.142
4,CC(C)(C)OC(=O)COc1cc(OCC(=O)OC(C)(C)C)c2c(=O)cc(-c3ccccc3)oc2c1,-0.331
5,CC(Oc1ccc(Cl)cc1)C(=O)N/N=C/c1ccsc1 (stereo unspecified),11.6 (active)
6,O=C(NC(=S)NNC(=O)c1ccccc1[N+](=O)[O-])c1ccccc1,-0.00864
7,Cc1ccccc1NC(=O)C1C2CCCC1C2c1ccccc1 (stereo unspecified),0.216
8,Cc1cccc(OCC(=O)NC(=S)N2CCCc3ccccc32)c1,7.99 (active)
9,CC12CC(NC(=O)N1c1cccc(C(=O)N3CCN(c4ccccc4)CC3)c1)c1ccccc1O2 (stereo unspecified),-0.354
10,CC(=O)NNC(=O)CC(=O)Nc1nc(C23CC4CC(CC(C4)C2)C3)cs1,-0.221
11,CCOC(=O)CSC1=Nc2ccccc2C2=NC(CC(=O)NCc3cccs3)C(=O)N12 (stereo unspecified),0.253
12,CCN1C(=O)c2cccc3cccc1c23,-0.389
13,O=C(NCC(=O)N(Cc1ccco1)C(C(=O)NC1CCCC1)c1cccnc1)c1ccco1 (stereo unspecified),2.19
14,CCOC(=O)c1ccccc1NC(=O)c1cccc(F)c1,0.0409
15,Cc1cc(NCCN2CCOCC2)n2nc(C)c(-c3ccc(Cl)cc3)c2n1,-0.362
16,Cc1noc(C)c1S(=O)(=O)N1CCN(c2ccccc2)CC1,-0.073
17,COC(=O)c1ccc(CSc2nnc(Nc3cccc(OC)c3)s2)o1,0.67
18,CCc1cc2c(N[C@@H](C)C(=O)O)ncnc2s1,0.00833
19,CCOC(=O)C1=C(C)N(c2ccc(OC)cc2)C(=O)/C1=C\c1cccs1,-0.132
20,COC(=O)C1=CNC=C(C(=O)OC)C1c1ccccc1Cl,-1.54
21,CCS(=O)(=O)n1nc(-c2ccccc2)nc1NCc1ccco1,2.2
22,COC(=O)COc1ccc(S(=O)(=O)Nc2ccc3c(c2)OCO3)cc1,-0.955

row,Compound,z-score
1,Cc1cccc(S(=O)(=O)NC(Cc2c[nH]c3ccccc23)C(=O)O)c1 (stereo unspecified),2.17
2,Cc1cccc(C(=O)Oc2csc(=S)n2C(=O)c2cccc(C)c2)c1,0.282
3,CN(Cc1nc2ccccc2c(=O)[nH]1)c1ccccc1,-0.0308
4,Cc1ccccc1-n1c(O)c(/C=N/N2CCCCC2c2cccnc2)c(=O)[nH]c1=O (stereo unspecified),-0.187
5,CCN(CC)c1ccc2cc(C(N)=O)c(=O)oc2c1,-0.0435
6,CCCN1C(=O)/C(=C/c2ccc(C)s2)NC1=S,13.9 (active)
7,CN(CCO)c1ccc([N+](=O)[O-])cc1C(=O)O,0.404
8,Cc1cc(N2C(=O)C3C4c5ccccc5C(c5ccccc54)C3C2=O)no1 (stereo unspecified),-0.47
9,Cc1cc(C)c2c(c1)/C(=N/NC(=S)Nc1ccc(F)cc1)CCC2,2.6
10,COC(=O)c1cccc(NC(=O)c2cnoc2C)c1,-0.126
11,CCCn1c(SC(C(=O)Nc2cc(C)ccc2OC)c2ccccc2)nc2ccccc2c1=O (stereo unspecified),3.61 (active)
12,Cc1ccc(C)c(NC(=O)c2cnn3ccccc23)c1,-0.0235
13,CCC(C)NC(=O)CSc1nc2ccccc2c(=O)n1Cc1ccc(OC)cc1 (stereo unspecified),3.19 (active)
14,CC(=O)OCC(=O)Nc1ccc(N=Nc2ccccc2)cc1,0.277
15,Fc1ccc(NC(=S)Nc2ccc(F)c(Cl)c2)cc1Cl,-0.0109
16,COc1ccc(Nc2nc(N)nc(CSc3nnc(C)s3)n2)cc1,2.42
17,O=S(=O)(c1ccc(NC(=S)Nc2ccc3c(c2)OCO3)cc1)N1CCOCC1,0.154
18,S=C(Nc1ccc(Cl)cc1)c1nc2ccccc2s1,0.236
19,COc1cc(-c2nnc(-c3cc(OC)c(OC)c(OC)c3)o2)cc(OC)c1OC,-1.02
20,O=C(Nc1nc2c(Cl)cccc2s1)c1ccc(Br)o1,0.452
21,COc1ccc(-c2nnc(-c3ccc(OCC(C)C)cc3)o2)cc1,0.807
22,CCc1cc(C(=O)OC)c(NC(=O)CCC(=O)O)s1,-0.105

row,Compound,z-score
1,COc1ccc(-c2cc(-c3ccccc3)c(C#N)c(SCC(=O)Nc3ncc(C)s3)n2)cc1,-0.161
2,Cc1ccc(-c2c(C)n([O-])c3c([n+]2=O)CCC3)cc1,-0.263
3,COc1ccc2nc(N3C(=O)/C(=C/c4ccccc4)NC3=S)sc2c1,11.9 (active)
4,CCOc1ccccc1C(=O)N(Cc1ccccc1)Cc1cc2cc3c(cc2[nH]c1=O)OCCO3,0.283
5,O=C(NNS(=O)(=O)c1ccc(F)c(Cl)c1)c1cccc(S(=O)(=O)N2CCOCC2)c1,-0.0447
6,CC(=O)Nc1ccc(S(=O)(=O)Nc2nc3ccccc3nc2Nc2ccc(S(N)(=O)=O)cc2)cc1,-0.462
7,Cc1nc2cc(-c3cccs3)[nH]n2c(=O)c1C,-0.15
8,O=C(Nc1ccc(CN2CCOCC2)cc1)c1cc2ccccn2n1,4.59 (active)
9,CCCOC(=O)NC(CC)COC(=O)Nc1cc(C)ccc1C (stereo unspecified),-0.0367
10,CC12CC3CC(C)(C1)CC(CN1CCOCC1)(C3)C2,-0.06
11,OC(CNC1CCCC1)COc1c(F)cc(Br)cc1F (stereo unspecified),0.142
12,CC(C)Oc1cccc(C(=O)NC(=S)Nc2ccccc2)c1,3.26 (active)
13,O=C(NNC1=NCCCCC1)c1ccccc1,-0.78
14,COc1ccc(Cl)cc1C(=O)CSc1nnnn1C1CCCCC1,-0.333
15,Cc1cc(C)n(-c2nc3nonc3nc2-n2nc(C)cc2C)n1,0.084
16,O=Cc1cccn1Cc1ccc(Cl)cc1Cl,-0.152
17,CC(=O)c1cc2c(cc1NC(=O)CCC1CCCC1)OCO2,0.181
18,Cc1ccccc1OCC(=O)N/N=C/c1cccn1C,2.42
19,CCN(CC)S(=O)(=O)c1cc(Br)c(C)cc1OC,-0.159
20,COc1cc(C(=S)N2CCCC2)ccc1O,0.115
21,Cc1nn(C)c(C)c1S(=O)(=O)N(CC(=O)NCCCOC(C)C)c1ccc(C(C)C)cc1,-0.0899
22,O=C(CSc1nnc(-c2cccc(Cl)c2)o1)Nc1ccc2c(c1)OCCO2,-0.0175
